High-throughput results from PubChem.
PME-1 inh: PME-1 (human) inhibition; Q9Y570; recombinant PME-1, FP-Rh probe fluorescence polarization; inhibition, % at 5.9 µM; actives 0.53% (n = 320,000);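 active means inhibition above the campaign mean of all compounds plus 3 SD, cut at about 26% in these data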;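 further: competitive labeling of PME-1 active site by serine hydrolase directed probe; 0% = PME-1 with DMSO and 100% = wells lacking PME-1 enzyme; inhibitors block probe labeling so polarization falls and inhibition rises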
GSTO1 inh: counter-screen for RBBP9 inhibitors: inhibitors of human GSTO1; inhibition, % at 5.96 µM; recombinant GSTO1, activity-based probe fluorescence polarization; P78417; actives 1.1% (n = 300,000);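 active means inhibition above the campaign mean inhibition plus 3 SD, cut at about 35% in these data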;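 further: 0% = GSTO1-1 with DMSO and 100% = wells lacking GSTO1-1 enzyme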
PAD4 inh: blocks human protein arginine deiminase 4. inhibition, % at 6.36 µM. actives 0.41% (n = 330,000). recombinant PAD4, RCA probe fluorescence polarization;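 active means percent inhibition above a cutoff equal to the mean of all tested compounds plus 3 SD, cut at about 15% in these data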;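 further: 0% = PAD4 with RCA probe and DMSO and 100% = probe without PAD4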
LYPLA1 inh: counter-screen for PME1 inhibitors: inhibitors of human LYPLA1; recombinant LYPLA1, FP-Rh probe fluorescence polarization; inhibition, % at 5.9 µM; actives 0.16% (n = 320,000); AID 2174;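 active means inhibition above the mean of all tested compounds plus 3 SD, set per campaign, cut at about 14% in these data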;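 further: inhibitors block serine hydrolase probe labeling of LYPLA1 so polarization falls; 0% = enzyme with DMSO and 100% = wells lacking LYPLA1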
Target sequence (O75608 whole entry, looked up): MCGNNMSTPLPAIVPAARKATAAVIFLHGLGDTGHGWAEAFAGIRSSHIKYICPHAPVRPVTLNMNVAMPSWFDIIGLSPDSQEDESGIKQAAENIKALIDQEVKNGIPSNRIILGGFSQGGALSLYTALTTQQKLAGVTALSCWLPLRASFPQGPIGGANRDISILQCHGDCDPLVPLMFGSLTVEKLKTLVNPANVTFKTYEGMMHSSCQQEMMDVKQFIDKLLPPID
Fam108B counter: blocks mouse Fam108B hydrolase in RBBP9 counter-screen; recombinant Fam108B, FP-Rh probe fluorescence polarization; actives 0.33% (n = 300,000); inhibition, % at 9.51 µM;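 active means inhibition above the screen mean inhibition plus 3 SD, computed separately per campaign, cut at about 18% in these data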;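 further: inhibitors lower polarization as less probe binds the enzyme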
LYPLA2 inh: blocks human lysophospholipase 2, a PME1 counter-screen | recombinant LYPLA2, FP-Rh probe fluorescence polarization | inhibition, % at 5.9 µM | actives 0.38% (n = 320,000) | AID 2177;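 active means inhibition above the screen-wide mean plus 3 SD, limit set per campaign, cut at about 26% in these data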;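 further: 0% = LYPLA2 with DMSO and 100% = wells lacking LYPLA2 enzyme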
Target sequence (O95372 whole entry, looked up): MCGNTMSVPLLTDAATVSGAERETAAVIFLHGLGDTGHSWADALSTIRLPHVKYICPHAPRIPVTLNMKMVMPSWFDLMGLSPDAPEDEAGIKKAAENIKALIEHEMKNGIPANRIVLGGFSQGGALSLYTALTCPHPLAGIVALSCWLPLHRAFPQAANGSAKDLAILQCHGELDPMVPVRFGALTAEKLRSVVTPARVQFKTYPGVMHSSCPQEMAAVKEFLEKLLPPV
GSTO1 inh conf: GSTO1 (human) inhibition, confirmation; shares compounds with GSTO1 inh; recombinant GSTO1, probe fluorescence polarization; inhibition, % at 5.96 µM; actives 54% (n = 2,400); AID 2176;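 active means inhibition above the primary screen's cutoff, its mean inhibition plus 3 SD, cut at about 35% in these data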;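 further: loss of polarization as inhibitors block binding of rhodamine sulfonate ester activity probe; 0% = GSTO1 with DMSO and 100% = wells lacking GSTO1 enzyme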
GSTO1 recomb ABPP: blocks recombinant human glutathione S-transferase omega 1 | shares compounds with GSTO1 inh | recombinant GSTO1, gel ABPP SE-Rh probe fluorescence | inhibition, % at 1 µM | actives 30% (n = 130) | AID 463110;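 active means inhibition of the enzyme GSTO1 above about 75%, limit read from the data; inactive means inhibition below that limit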
* hit, by the source's call; . = no result shown. Most compounds without a hit are left out; they make up all but 1.8% or so of the library.

SMILES	PME-1 inh	GSTO1 inh	PAD4 inh	LYPLA1 inh	Fam108B counter	LYPLA2 inh	GSTO1 inh conf	others
Cn1c2ccc(Cl)cc2c2nc3ccccc3nc21	-8	76*	-1	2	-1	-2	-4
CC(/C=N/NC(=O)c1ccc(Cn2cc([N+](=O)[O-])cn2)o1)=C\c1ccccc1	0	-5	-5	-4	-4	0	.
COC(=O)[C@H](C)N(Cc1ccc(Cl)c(Cl)c1)S(=O)(=O)CCNC1CCCC1	.	.	4	.	.	.	.
Oc1[nH]c2c(Cl)cc(Cl)cc2c1N=NC(=S)NCC1CCCO1 (centres undefined)	5	51*	-3	-1	-1	-2	7
CSc1cccc(CN2CCC(Oc3cccc(C(=O)N4CCCC4)c3)CC2)c1	2	-3	-3	2	0	9	.
O=C(Nc1nc(-c2ccccn2)cs1)c1cc2ccccc2o1	-21	48*	-6	-4	-6	-4	39*
COc1cccc(/C=N/NC(=O)c2cnccn2)c1OC	-3	1	-1	3	2	-6	.
O=C(NC1(O)C(=O)c2ccccc2C1=O)c1ccccc1	5	77*	7	3	9	5	82*
Cc1cc[n+](C2=C([O-])c3ccccc3C(=O)/C2=N\S(=O)(=O)c2cccs2)cc1C	-2	90*	6	0	3	-1	90*
COC(=O)[C@H](CCSC)NC(=O)NCc1ccc(S(N)(=O)=O)cc1	-3	2	4	3	4	8	.
CC1(OC(=O)C2CCCC2)C(=O)C=C2C=C(c3ccsc3)N(CCCCO)C=C2C1=O (centres undefined)	0	44*	-9	2	9	7	6
COc1ccccc1CN(C)C(=O)c1cc(-c2cccs2)nc2ccccc12	4	-7	7	-3	2	-6	.
Cc1ccc(O)c(O)c1	2	55*	6	1	-1	6	3
O=C(NCCN1CCOCC1)NC1(C(F)(F)F)Oc2ccccc2O1	-4	57*	-2	-3	-1	-1	5
C=CCn1c(SCC(=O)c2ccc(O)c(O)c2)nnc1-c1ccccc1OC	2	41*	6	-2	2	-5	8
O=C(Cc1ccccc1)NCCn1ccc2ccccc21	-1	-1	0	0	1	7	.
O=C(O)CN1C(=O)c2ccc(Oc3ccc([N+](=O)[O-])cc3)cc2C1=O	3	8	-4	-1	-3	5	.
CCC(C(=O)OCC(=O)Nc1ccc(Cl)c(S(=O)(=O)N(C)C)c1)c1ccccc1 (centres undefined)	1	65*	-5	-5	-4	-8	-2
COc1ccc(CC(=O)Nc2ccc(C(N)=O)cc2)cc1	0	7	-1	-2	3	-5	.
CCOC(=O)N1c2ccccc2Sc2ccccc21	2	0	1	-3	-1	3	.
Cc1ccc(S(=O)(=O)Oc2ccc(C3C4=C(CCCC4=O)N(CCC(=O)O)C4=C3C(=O)CCC4)cc2Cl)cc1	3	62*	-2	-4	1	-1	61*
O=C(CSc1ncc(-c2ccccc2)n1C1CCCC1)N1CCc2ccccc21	-5	39*	-3	-2	1	0	22
O=C(CCl)N(Cc1ccccc1)c1ccccc1	3	93*	0	4	-1	2	96*	GSTO1 recomb ABPP=36
COc1ccc(S(=O)(=O)N(C(=O)c2ccco2)c2cc3sc(=O)oc3c3ccccc23)cc1	12	64*	9	1	7	6	19
Cc1ccc(OCC(=O)c2cc(C)n(C3CC3)c2C)c([N+](=O)[O-])n1	-7	10	-6	-3	2	12	.
SMILES	PME-1 inh	GSTO1 inh	PAD4 inh	LYPLA1 inh	Fam108B counter	LYPLA2 inh	GSTO1 inh conf	others
CC(C)CCOc1cccc(OCC(=O)Nc2ccncc2)c1	-1	-20	1	0	-4	-1	.
CCNC1=C(Cl)C(=O)c2ccccc2C1=O	10	70*	-5	6	3	7	8
Cc1c(CCC(=O)NCCCn2ccnc2)c(=O)oc2c(C)c3occ(C(C)(C)C)c3cc12	-1	-5	-1	-6	-2	0	.
O=C(O)c1ccc(Cl)c2c1C1C=CCC1C(c1ccccn1)N2 (centres undefined)	-7	11	12	2	7	3	.
CCOc1cccc(=O)c2c(C)n(-c3ccc(C(=O)O)cc3)c(C)c12	-15	24	7	8	13	1	.
Cc1cc(C)c2c(N)c(C(=O)Nc3ccc([N+](=O)[O-])cc3)sc2n1	-5	2	-1	-3	-3	-2	.
CCOc1ccc(-c2nc(CCl)cs2)cc1	3	79*	-1	1	-2	3	93*	GSTO1 recomb ABPP=69
O=C1c2ccccc2C(=O)C12OC2c1ccc(Cl)cc1 (centres undefined)	4	45*	-18	0	5	2	15
Cc1ccc(NC(=O)c2cccc(S(=O)(=O)N3CCN(c4ccc(F)cc4)CC3)c2)nc1	-3	-9	1	-3	-3	3	.
CCOC(=O)N1CC=C2C(C#N)=C(N)C(C#N)(C#N)[C@H](c3ccsc3)[C@H]2C1	11	1	5	0	-1	3	.
Cc1ccc(NC2=CC(=O)C(=O)c3ccccc32)cc1	15	77*	39*	3	12	3	73*
NC(=O)N/N=C/c1coc2ccc(O)cc2c1=O	12	70*	2	0	3	1	20
CCCCCCCN(C(=O)CCl)c1ccccc1C	-1	101*	6	2	2	-1	96*	GSTO1 recomb ABPP=68
CCOC(=O)C(=O)Nc1cc(C)nn1-c1nc2ccccc2[nH]1	-3	45*	-7	-3	-2	0	3
CCC1(c2ccccc2)NC(=O)N(CC(=O)Nc2ccccc2N2CCCC2)C1=O (centres undefined)	-5	2	-1	1	-9	5	.
CC12CCC(C(=O)N(CC3CO3)C1=O)C2(C)C (centres undefined)	-10	61*	2	2	-2	2	77*	GSTO1 recomb ABPP=7
CC(C)c1ccc(C(=O)NN2C(=O)C3CCCCC3C2=O)cc1 (centres undefined)	-3	3	-2	-6	-3	-2	.
CCS(=O)(=O)NCc1ccc2[nH]c3c(c2c1)CCCC3	16	46*	-15	-1	6	-8	60*
